A-T KAP1 phos = potential ataxia-telangiectasia treatment | F2112 A-T fibroblasts, KAP-1 phosphorylation AlphaLISA; neocarzinostatin DNA damage 30 min before lysis | Potency, µM (series often up to 57.5 µM), for the others: at the highest dose activation, usual class: activators | 0.19% of 320,000 active; further: potency means the concentration at half of the fitted maximal effect; % of control where 0% means no effect; nearly all actives have a fitted effect of over 45% in size
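hTERT-immortalized A-T patient fibroblasts (F2112), 500 cells/well in OPTI-MEM, 1% FBS, got compounds for 60 min, then NCS for 30 min at 37C. Lysates were then assayed for phospho-KAP-1 by AlphaLISA (anti-pKAP1 donor, anti-KAP1 acceptor beads), 6 hr at 25C.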
TRPML1 blocker = blocks the human TRPML1 channel | Q9GZU1 | TRPML1-inducible cells, Ca2+ dye fluorescence, FDSS; active compounds read low; inhibition of EC80 agonist-evoked calcium signal | activity change, negative = inhibition, % (test concentration not listed) | 0.02% of 390,000 active | AID 624415; in the data active means activity change below about -50%; inconclusive means between about -30% and that limit;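 further: stimulus is agonist 54-4 at its EC80 concentration; on the % scale 0 is the no-effect control and ±100 the full control effect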
Target sequence (Q9GZU1 whole entry, looked up): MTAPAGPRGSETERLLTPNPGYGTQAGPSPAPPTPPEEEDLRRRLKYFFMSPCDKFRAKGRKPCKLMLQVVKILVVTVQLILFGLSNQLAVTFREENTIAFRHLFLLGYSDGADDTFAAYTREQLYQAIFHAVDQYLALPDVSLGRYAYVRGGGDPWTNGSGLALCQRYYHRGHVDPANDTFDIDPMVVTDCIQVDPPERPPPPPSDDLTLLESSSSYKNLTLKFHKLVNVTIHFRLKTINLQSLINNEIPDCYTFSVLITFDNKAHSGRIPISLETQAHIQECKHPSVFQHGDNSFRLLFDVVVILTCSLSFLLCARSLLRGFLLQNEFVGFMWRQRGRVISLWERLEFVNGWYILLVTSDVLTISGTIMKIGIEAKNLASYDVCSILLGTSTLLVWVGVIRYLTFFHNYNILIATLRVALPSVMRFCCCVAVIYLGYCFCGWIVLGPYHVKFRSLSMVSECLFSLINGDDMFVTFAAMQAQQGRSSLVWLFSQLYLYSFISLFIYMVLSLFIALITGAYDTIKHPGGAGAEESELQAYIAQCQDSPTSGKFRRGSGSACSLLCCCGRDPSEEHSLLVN
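Calcium fluorescence in TRPML1-DL cells induced overnight with Tet: a 110 s read after compound pin addition, then a 110 s antagonist read after challenge with 54-4 at 4 uM final (EC80).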
TRPML1 ag = activates the human TRPML1 channel | Q9GZU1 | 0.12% of 410,000 active | activation, % (test concentration not listed) | AID 624414 | TRPML1-expressing cells, Ca2+ dye fluorescence, FDSS; in the data active means activation above about 50%; inconclusive means mostly about 30% to 49%; further: 0% is about no effect
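In this qHTS format, compounds were pin-transferred onto Ca8-dye-loaded TRPML1-DL cells induced with Tet overnight, and intracellular Ca2+ fluorescence was recorded kinetically for 110 s after a 10 s baseline. A subsequent 4uM final 54-4 (EC80) addition followed by a second 110 s read served as the antagonist phase.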
Vif-A3G inh = blocks the Vif interaction with human APOBEC3G. Potency, µM (series often up to 46.1 µM), for the others: at the top dose activity, negative = active, most hits filed as inhibitors. HeLa A3G-eYFP + Vif (tagged APOBEC3G with the HIV-1 protein that degrades it), YFP fluorescence, overnight. 0.076% of 410,000 active. AID 602310; further: potency means the concentration at half of the fitted maximal effect; on the % scale 0 is the no-effect control and ±100 the full control effect; nearly all actives have a fitted effect of over 60% in size
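Read-out is eYFP fluorescence (Ex 488/Em 500-530) from Vif-expressing HeLa A3G-eYFP cells; more signal means A3G escaped Vif-mediated degradation. Cells plated overnight, compound pinned in, incubated overnight at 37 deg C.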
Vif-A3F inh = Vif-A3F binding inhibition | HeLa A3F-eYFP + Vif (tagged APOBEC3F with the HIV-1 protein that degrades it), YFP fluorescence increase | Potency, µM (titrated, usually from 46.1 µM), for inactives: at the highest dose activity, negative = active | 0.2% of 390,000 active | AID 602313; further: potency means the concentration at half of the fitted maximal effect; % of control where 0% means no effect; nearly all actives have a fitted effect of over 65% in size
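HeLa cells stably expressing Vif plus C-terminally eYFP-tagged A3F were seeded, incubated overnight at 37 deg C, dosed with compound, incubated overnight again at 37 deg C. Yellow fluorescence (Ex 488/Em 500-530) reported blocked Vif-mediated A3F-eYFP degradation.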
* hit, by the source's call; ? = inconclusive; · = no result given. Hits are enriched below; roughly 0.54% of the tested compounds scored in any of these assays. Unless noted, the call rests on the fitted dose curve; in most records, active means well fitted curve in the direction sought with a large enough effect; inconclusive means small, poorly fitted or top-dose-only effect, or another doubt; inactive means no such curve, though single readings can be large; an effect the other way counts as inactive or inconclusive.

SMILES	A-T KAP1 phos	TRPML1 blocker	TRPML1 ag	Vif-A3G inh	Vif-A3F inh
Nc1ccc2nc3c(=O)n(CCc4ccccc4)c(=O)[nH]c3nc2c1	-5.7%	-27.9	74.9*	?	?
Cc1ccc(NC(=O)CCn2nc(C)c(S(=O)(=O)N3CCCCC3)c2C)cc1Cl	·	-1.2	0.3	4.6%	0.4%
CC1CCN(c2ccc3c(c2)S(=O)(=O)c2cccc(C(=O)NC[C@@H]4CCCO4)c2C3=O)CC1	1.4%	20.2	0.7	-29.1%	-14.8%
Cc1cc(C)cc(N2C(=O)CSC23C(=O)N(Cc2c(F)cccc2Cl)c2ccccc23)c1 (configuration not stated)	·	-3.4	3.4	0.2%	1.0%
CCCN1CNc2c(c(=O)[nH]c(=S)n2CCCc2ccccc2)C1	·	·	-0.2	·	·
O=C(C[n+]1cccc2cccc(O)c21)c1ccccc1	·	·	3.1	-5.9%	·
CS(=O)(=O)Nc1ccc(C2=NN(S(=O)(=O)c3ccccc3)C(c3cccs3)C2)cc1 (configuration not stated)	-5.2%	-0.4	-0.7	?	22.4µM*
COc1cc(/C=C2\SC(=S)N(NC(=O)c3ccccc3O)C2=O)ccc1O	-66.7%	3.7	13.2	-10.2%	11.2µM*
CCCOc1ccc(C(=O)CCC(=O)OCC(=O)Nc2ccc(Oc3ccccc3)cc2)cc1	-0.8%	·	·	·	·
COc1ccc(/C=N/Nc2nonc2N)cc1	1.9%	-1.8	0.2	-5.9%	-9.3%
c1ccc2c(c1)nc(N1CCOCC1)c1nnnn12	4.1%	2.4	0.0	0.4%	3.16µM*
S=c1[nH]cnc2sc(-c3ccccc3)cc12	0.6%	-14.3	-0.8	-4.5%	5.62µM*
COc1cc(NC(=O)CC(C)S(=O)(=O)c2cc3c4c(c2)CCN4C(=O)CC3)cc(OC)c1 (configuration not stated)	·	-8.5	-0.7	3.5%	8.0%
Cc1cc(C)nc(/N=C(\N)Nc2ccc(SC(F)F)cc2)n1	-31.8%	-13.2	54.0*	-2.0%	-7.5%
Cc1cccc(Cn2c(=O)n(Cc3ccccc3)c(=O)c3sc4ccccc4c32)c1	·	-1.0	-0.2	2.5%	-6.1%
O=C(NN1C(=O)/C(=C/c2ccc(O)cc2)SC1=S)c1ccccc1O	-29.5%	16.4	13.0	0.5%	-7.0%
CCCC1=[N+](CC(=O)c2ccc(Br)cc2)CCn2cccc21	-10.8%	24.0	0.5	-22.6%	11.2µM*
CCN1CCN(c2nnc(-n3cccc3C(=O)Nc3cccc(OC)c3)s2)CC1	·	-3.1	0.2	-3.2%	-0.5%
COc1ccc2[nH]c(C(=O)N/N=C/c3ccccc3OC)cc2c1	-7.0%	-12.3	0.2	?	-15.8%
COc1ccc(OC)c(/C=C/c2nc3ccccc3[nH]c2=O)c1	2.5%	-7.9	24.8	?	22.4µM*
CC(=O)c1cccc(-c2ccnc3c2CC(C(=O)NCc2ccco2)O3)c1 (configuration not stated)	·	5.1	-0.1	0.891µM*	·
COC1=C/C(=C/c2c(N)n3nc(-c4ccc(C)cc4)sc3nc2=O)C=CC1=O	0.7%	6.5	0.2	-18.5%	11.2µM*
N#C/C(N=Nc1ccccc1O)=N\Nc1ccccc1O	9.6%	-8.2	0.3	?	11.2µM*
COc1ccc(/C=C/C(=O)c2ccc([N+](=O)[O-])o2)cc1OC	?	34.3	1.3	7.94µM*	?
CC(=O)N1c2ccc(S(=O)(=O)NCC3CCC(C(=O)Nc4cccc(C)c4C)CC3)cc2CC1C (configuration not stated)	·	8.6	1.2	3.2%	1.5%
O=C(NN=C1CCCC1)c1sc2ccccc2c1Cl	-3.1%	8.1	0.6	5.4%	0.1%
COc1ccc(-n2c(C)c(C)c3c(NCCCN(C)C)ncnc32)cc1	-18.1%	13.3	-0.5	1.8%	14.3%
Cc1cc(=O)oc2cc(OCC(=O)N3c4ccccc4CC3C)ccc12 (configuration not stated)	-2.0%	30.9	4.9	3.98µM*	0.0%

Compound activity as filed in PubChem.
